# Laboratory results published in PubChem BioAssay.
# Several values for one entry are separate records, joined by “and”; a condition that tells them apart may be missing. Equal values may be shown once. The source holds several records for some structures; these can differ, active in one and inactive in another. Activity calls are given as the source filed them. Unless noted, how the calls were made is not given here.
# Legend:
# [1] = tested on: Wnt5a (protein binding on small-molecule microarray); test: small molecules binding Wnt5a protein – biophysical, small-molecule microarray, 635/667 nm fluorescence, primary screen (AID 1142); conditions: 635 nm fluorescence, higher = more signal;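 further: fluorescence read at 667 nm with signal to noise per printed feature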
# [2] = ATP-based viability of Huh7 replicon cells – cell-based, CellTiter-Glo luminescence, basal, 48 h, cytotoxicity control for HCV replication inhibitor project, primary screen (AID 1143); conditions: higher = more signal, called active from +8 up or from −8 down;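 further: Huh7 hepatoma cells carrying a hepatitis C replication reporter with no stimulus; test concentration not given here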
# [3] = Pseudomonas biofilm growth suppression – PAO1 strain, BacTiter-Glo luminescence, LB-PBS, primary screen (AID 1144); conditions: P. aeruginosa PAO1 biofilm, 12 h, higher = more signal
# [4] = basal CRE-LacZ reporter activity in PC12 – cell-based, unstimulated, primary screen (AID 1145); conditions: no forskolin, luminescence, 4.5 h, higher = more signal, called active from +8 up or from −8 down
# [5] = forskolin-driven CRE-LacZ activity in PC12 – cell-based, CRE-LacZ reporter, forskolin-stimulated, primary screen (AID 1146); conditions: luminescence, 4.5 h, higher = more signal, called active from +8 up or from −8 down;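 further: PC12 cells with 6xCRE LacZ reporter stimulated by forskolin 10 µM; beta-galactosidase reporter signal reflecting CREB driven transcription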
# [6] = molecular target: Streptavidin (Streptomyces avidinii) (UniProt P22629); test: compounds binding control protein streptavidin – biophysical, small-molecule microarray, 635/667 nm fluorescence, artefact control for SMM compound annotation, primary screen (AID 1147); conditions: higher = more signal;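 further: signal reflects streptavidin binding to arrayed compounds as a control protein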
# Sequence of Streptavidin (Streptomyces avidinii) (P22629 whole entry, looked up): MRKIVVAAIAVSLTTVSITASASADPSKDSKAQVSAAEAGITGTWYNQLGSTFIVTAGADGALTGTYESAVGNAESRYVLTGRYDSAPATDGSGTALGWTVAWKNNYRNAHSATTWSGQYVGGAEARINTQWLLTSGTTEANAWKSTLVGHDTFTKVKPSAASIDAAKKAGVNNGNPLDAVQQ
# [7] = probe aInhba binding on compound microarray – biochemical, small-molecule microarray, 635/667 nm fluorescence, primary screen (AID 1148); conditions: higher = more signal;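 further: score merges 667nm spot fluorescence with signal-to-noise for antibody binding to printed compounds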
# [8] = molecular target: Torsin-1A (Homo sapiens) (UniProt O14656); test: TOR1A wild-type binding on microarray – cell lysate, small-molecule microarray, lysate, 635/667 nm, primary screen (AID 1149); conditions: COS7 hTOR1A-WT lysate, 635 nm fluorescence, higher = more signal
# Sequence of Torsin-1A (Homo sapiens) (O14656 whole entry, looked up): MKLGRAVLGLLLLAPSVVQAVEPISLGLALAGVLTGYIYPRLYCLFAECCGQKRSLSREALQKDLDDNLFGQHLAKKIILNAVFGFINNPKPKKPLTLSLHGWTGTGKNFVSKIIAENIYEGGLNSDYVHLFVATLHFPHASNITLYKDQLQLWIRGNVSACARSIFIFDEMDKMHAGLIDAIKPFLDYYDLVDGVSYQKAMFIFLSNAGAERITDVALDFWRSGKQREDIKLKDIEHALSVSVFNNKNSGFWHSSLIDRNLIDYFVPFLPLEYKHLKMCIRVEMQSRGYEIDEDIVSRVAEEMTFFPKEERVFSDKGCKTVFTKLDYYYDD
# [9] = molecular target: Torsin-1A (Homo sapiens) (UniProt O14656); test: torsin A mutant lysate binding on microarrays – cell lysate, small-molecule microarray, COS7 lysate, 635/667 nm fluorescence, primary screen (AID 1150); conditions: COS7 hTOR1A mutant lysate, 635 nm fluorescence, higher = more signal;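 further: score pools 667 nm emission and signal to noise measuring lysate protein binding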
# [10] = tested on: Sonic hedgehog protein (Shh); test: Sonic hedgehog microarray binding compounds – biochemical, small-molecule microarray, 635/667 nm fluorescence, primary screen (AID 1151); conditions: 635 nm fluorescence, higher = more signal;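 further: Shh protein binding to compounds spotted on small-molecule microarray slides; score combines spot fluorescence intensity with signal-to-noise across triplicate slides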
# [11] = optical density shifts of acrAB sulA E. coli – strain DRC41, OD650, 48 h, E. coli filamentation inducer project, primary screen (AID 1152); conditions: higher = more signal, called active from +8 up or from −8 down;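 further: E. coli MC1000 strain DRC41 lacking acrAB efflux pump and sulA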
# [12] = probe aLefty1 binding on compound microarray – biochemical, small-molecule microarray, 635/667 nm fluorescence, primary screen (AID 1153); conditions: higher = more signal;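 further: score merges spot fluorescence with signal-to-noise ratio from the scanned slide images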
# [13] = plasmodial surface anion channel blockers, osmotic lysis – cell-based, P. falciparum Indochina, OD700, 1 h, primary screen (AID 1154); conditions: P. falciparum Indochina infected RBC osmotic lysis, higher = more signal, called active from +8 up or from −8 down
# [14] = plasmodial surface anion channel blockers, osmotic lysis – cell-based, P. falciparum Indochina, OD700, 2 h, primary screen (AID 1155);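 further: lysis reports solute entry through the parasite surface anion channel PSAC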; conditions: P. falciparum Indochina infected erythrocytes, higher = more signal, called active from +8 up or from −8 down
# [15] = changes in parasitized red cell lysis, either direction – P. falciparum Indochina, OD700, 3 h, PSAC antagonist project, primary screen (AID 1156); conditions: P. falciparum-infected erythrocytes, osmotic lysis, higher = more signal, called active from +8 up or from −8 down
# [16] = plasmodial surface anion channel blockers, osmotic lysis – cell-based, P. falciparum Indochina, OD700, 18 h, primary screen (AID 1157); conditions: P. falciparum Indochina infected erythrocytes, osmotic lysis OD700, 18 h; higher = more signal, called active from +8 up or from −8 down
# [17] = S6 kinase pathway phospho-S6 level changes – cell-based, A549, cytoblot, luminescence, serum-stimulated, primary screen (AID 1158); conditions: 5 h, higher = more signal;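 further: serum-stimulated A549 lung adenocarcinoma cells; signal is phosphorylated S6 detected by cytoblot immunostaining with HRP secondary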
# [18] = molecular target: NADPH oxidase 2 (Homo sapiens) (UniProt P04839); test: compounds shifting NOX2 Amplex Red fluorescence – cell-based, HEK293-NOX2, PMA-stimulated, NOX inhibitor project, primary screen (AID 1159); conditions: 45 min, higher = more signal, called active from +8 up or from −8 down; further: test concentration not given here
# Sequence of NADPH oxidase 2 (Homo sapiens) (P04839 whole entry, looked up): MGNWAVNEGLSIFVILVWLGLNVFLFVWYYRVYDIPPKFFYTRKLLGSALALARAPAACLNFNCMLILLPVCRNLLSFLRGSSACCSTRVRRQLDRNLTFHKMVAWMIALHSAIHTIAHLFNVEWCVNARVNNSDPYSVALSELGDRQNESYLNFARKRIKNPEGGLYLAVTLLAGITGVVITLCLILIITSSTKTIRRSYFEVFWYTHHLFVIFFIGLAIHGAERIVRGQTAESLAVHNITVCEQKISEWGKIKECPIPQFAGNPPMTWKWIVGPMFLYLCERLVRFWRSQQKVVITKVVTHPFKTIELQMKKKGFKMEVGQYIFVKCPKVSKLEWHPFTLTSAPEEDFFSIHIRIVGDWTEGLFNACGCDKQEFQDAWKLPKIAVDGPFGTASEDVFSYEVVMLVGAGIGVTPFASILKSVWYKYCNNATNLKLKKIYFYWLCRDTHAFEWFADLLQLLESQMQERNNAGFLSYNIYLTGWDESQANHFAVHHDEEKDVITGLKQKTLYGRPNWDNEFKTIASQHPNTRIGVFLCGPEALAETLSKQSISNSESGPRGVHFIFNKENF
# [19] = molecular target: NADPH oxidase 4 (Homo sapiens) (UniProt Q9NPH5); test: compounds shifting NOX4 Amplex Red fluorescence – cell-based, HEK293-NOX4, tetracycline-induced, NOX inhibitor project, primary screen (AID 1160); conditions: HEK293-NOX4, Amplex Red H2O2 fluorescence, 45 min; higher = more signal, called active from +8 up or from −8 down
# Sequence of NADPH oxidase 4 (Homo sapiens) (Q9NPH5 whole entry, looked up): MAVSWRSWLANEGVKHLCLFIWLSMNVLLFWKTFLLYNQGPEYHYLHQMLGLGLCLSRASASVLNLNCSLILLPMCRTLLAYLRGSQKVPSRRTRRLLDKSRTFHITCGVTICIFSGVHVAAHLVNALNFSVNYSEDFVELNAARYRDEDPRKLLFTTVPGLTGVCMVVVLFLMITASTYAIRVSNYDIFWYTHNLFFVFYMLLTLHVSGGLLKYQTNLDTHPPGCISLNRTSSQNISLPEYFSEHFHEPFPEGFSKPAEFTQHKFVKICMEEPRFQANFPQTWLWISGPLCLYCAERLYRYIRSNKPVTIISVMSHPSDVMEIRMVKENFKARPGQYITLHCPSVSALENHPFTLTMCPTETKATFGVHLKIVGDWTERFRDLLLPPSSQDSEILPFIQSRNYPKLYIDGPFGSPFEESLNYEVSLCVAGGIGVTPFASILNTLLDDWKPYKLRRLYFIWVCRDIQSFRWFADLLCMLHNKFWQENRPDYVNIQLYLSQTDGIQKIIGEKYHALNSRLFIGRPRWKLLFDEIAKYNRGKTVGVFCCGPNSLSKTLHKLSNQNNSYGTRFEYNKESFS
# [20] = molecular target: NADPH oxidase 5 (Homo sapiens) (UniProt Q96PH1); test: compounds shifting NOX5 Amplex Red fluorescence – cell-based, HEK293-NOX5, NOX inhibitor project, primary screen (AID 1161); conditions: HEK293-NOX5, ionomycin, 45 min, higher = more signal
# Sequence of NADPH oxidase 5 (Homo sapiens) (Q96PH1 whole entry, looked up): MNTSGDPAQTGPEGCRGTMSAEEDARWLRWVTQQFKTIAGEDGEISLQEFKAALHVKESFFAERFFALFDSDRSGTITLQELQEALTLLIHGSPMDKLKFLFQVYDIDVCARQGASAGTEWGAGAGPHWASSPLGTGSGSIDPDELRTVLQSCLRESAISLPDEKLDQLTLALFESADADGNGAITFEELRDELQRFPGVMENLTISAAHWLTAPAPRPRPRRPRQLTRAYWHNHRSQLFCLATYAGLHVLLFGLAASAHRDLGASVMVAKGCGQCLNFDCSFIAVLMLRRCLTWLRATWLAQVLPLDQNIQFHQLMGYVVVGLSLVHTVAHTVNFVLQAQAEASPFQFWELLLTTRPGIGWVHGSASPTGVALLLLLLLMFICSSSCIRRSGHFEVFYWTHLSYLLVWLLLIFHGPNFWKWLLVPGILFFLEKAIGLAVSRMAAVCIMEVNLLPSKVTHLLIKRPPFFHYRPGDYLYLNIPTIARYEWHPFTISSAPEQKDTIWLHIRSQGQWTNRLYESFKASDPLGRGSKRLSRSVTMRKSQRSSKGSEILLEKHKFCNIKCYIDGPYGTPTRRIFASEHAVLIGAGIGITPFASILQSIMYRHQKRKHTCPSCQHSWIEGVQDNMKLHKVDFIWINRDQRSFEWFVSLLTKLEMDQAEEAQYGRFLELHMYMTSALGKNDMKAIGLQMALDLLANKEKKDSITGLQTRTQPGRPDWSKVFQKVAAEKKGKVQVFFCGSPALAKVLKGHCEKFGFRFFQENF
Structure (SMILES),composite z-score [1],z-score [2],z-score [3],z-score [4],z-score [5],composite z-score [6],composite z-score [7],composite z-score [8],composite z-score [9],composite z-score [10],z-score [11],composite z-score [12],z-score [13],z-score [14],z-score [15],z-score [16],z-score [17],z-score [18],z-score [19],z-score [20]
C=CCN(C(=O)C1N(c2c(Cl)cccc2CO)C(=O)C2C(C(=O)O)C3C=CC21O3)C(C)(C)C (stereo not given),-0.948 and -0.619,-0.488 (inactive) and 0.0489 (inactive),-0.774 (inactive) and -0.443 (inactive),-1.44 (inactive) and 0.329 (inactive),-0.219 (inactive) and -0.51 (inactive),0.163 and -1.11,-0.702 and -0.213,-2.54 and -1.22,-1.62 and -1.73,-1.17 and -0.681,1.66 (inactive) and 1.99 (inactive),-0.945 and -0.0547,1.77 (inactive) and -0.973 (inactive),0.821 (inactive) and -1.1 (inactive),1.03 (inactive) and -0.229 (inactive),0.604 (inactive) and -1.54 (inactive),0.442 and 1.04,0.961 (inactive) and 0.116 (inactive),-0.288 (inactive) and -0.645 (inactive),0.788 and -0.335
CCCC[C@@H]1CN2[C@H](c3ccc(Br)cc3)[C@@H](C)CC[C@H]2C(=O)O1,-0.134 and -0.107,-0.394 (inactive) and -0.261 (inactive),-0.379 (inactive) and -0.292 (inactive),-0.343 (inactive) and 0.285 (inactive),0.903 (inactive) and 0.466 (inactive),-0.13 and 0.159,-0.261 and -0.0531,0.0781 and 0.436,0.516 and -0.16,0.11 and 0.152,0.469 (inactive) and -0.0124 (inactive),-0.308 and -0.0132,1.56 (inactive) and 1.12 (inactive),0.395 (inactive) and 0.586 (inactive),1.2 (inactive) and -0.241 (inactive),0.492 (inactive) and 0.318 (inactive),0.57 and -0.262,0.203 (inactive) and -0.527 (inactive),0.332 (inactive) and -0.0635 (inactive),-0.884 and -1.79
O=C1C[C@]2(c3ccc([N+](=O)[O-])cc3)C(=O)N(Cc3ccccc3)c3cc(CO)ccc3[C@H]2N1C1CCCCC1,0.0771 and 0.551,0.282 (inactive) and -5.67 (inactive),-0.19 (inactive) and -0.334 (inactive),-0.348 (inactive) and -0.152 (inactive),1.03 (inactive) and -0.885 (inactive),-0.286 and -0.157,-0.249 and 0.163,0.251 and 0.0218,0.22 and -0.0773,0.837 and 1.22,0.128 (inactive) and 0.873 (inactive),-0.221 and -0.0626,0.164 (inactive) and 11.5 (active),-0.198 (inactive) and 1.01 (inactive),-0.57 (inactive) and 4.35 (inactive),-0.434 (inactive) and -0.166 (inactive),0.483 and 2.97,0.139 (inactive) and 1.55 (inactive),0.644 (inactive) and -1.56 (inactive),-0.416 and -0.385
C[C@@H]1CN2[C@@H](CC[C@@H](C)[C@@H]2c2ccc(Br)cc2)C(=O)O1,-0.174 and -0.0451,0.482 (inactive) and -0.656 (inactive),0.259 (inactive) and -1.1 (inactive),0.74 (inactive) and 2 (inactive),0.667 (inactive) and 0.0918 (inactive),-0.404 and -0.145,-0.193 and 0.0506,-0.467 and 0.111,0.0914 and 0.0837,0.486 and 0.218,-1.42 (inactive) and 0.0426 (inactive),0.0367 and -0.275,0.169 (inactive) and -0.313 (inactive),0.279 (inactive) and -1.09 (inactive),-0.425 (inactive) and -0.16 (inactive),0.125 (inactive) and -1.18 (inactive),-0.0649 and 1.61,1.55 (inactive) and -0.12 (inactive),-1 (inactive) and 0.168 (inactive),0.0337 and 0.614
C=CCN(Cc1ccccc1)C(=O)C(c1cccs1)N(C(=O)/C=C\C(=O)O)c1c(Cl)cccc1CO (stereo not given),-0.835 and -0.796,-0.109 (inactive) and 0.446 (inactive),-1.78 (inactive) and 0.911 (inactive),-1.44 (inactive) and 0.191 (inactive),-0.418 (inactive) and -0.107 (inactive),-1.7 and -1.08,-0.154 and -0.176,-2.82 and -2.49,0.702 and -1.72,-0.877 and -0.78,-0.608 (inactive) and -0.244 (inactive),-0.855 and -0.191,-0.152 (inactive) and -0.0214 (inactive),0.0805 (inactive) and 0.266 (inactive),0.617 (inactive) and -0.39 (inactive),0.306 (inactive) and 0.109 (inactive),0.0278 and -0.193,-0.0842 (inactive) and 0.208 (inactive),-0.662 (inactive) and -0.417 (inactive),0.0528 and 0.284
CCOC(=O)NN=C1C[C@@H](O)[C@@H](O)[C@@H]2[C@@H]3C(=O)N(Cc4ccc5c(c4)OCO5)C(=O)[C@@H]3CC[C@@H]12,-0.0968,-0.299 (inactive),1.43 (inactive),-0.293 (inactive),-0.341 (inactive),0.79,-0.179,0.39,0.0143,0.191,0.806 (inactive),-0.14,6.5 (inactive),1.29 (inactive),1.34 (inactive),0.574 (inactive),-0.403,-0.00897 (inactive),0.786 (inactive),0.175
